mHTT-CaM PPI inh – mutant huntingtin-calmodulin interaction inhibitors – biochemical, AlphaScreen, primary screen; P42858; AlphaScreen His-mHTT/GST-CaM binding, luminescence; inhibition, % at 15 µM; 190,000 tested, 3.6% active; AID 1671202, 2021
Pf apPOL inh – Pf-apPOL inhibitors, biochemical, fluorescence. Plasmodium falciparum apicoplast DNA polymerase (apPOL). Recombinant Pf-apPOL, molecular beacon fluorescence, 1.5 h. inhibition, % at 10 µM. 210,000 tested, 0.25% active. AID 1794808, 2022
Of the large screens only hits and unclear results are named; the others gave an inactive call. An excerpt weighted towards active compounds, which were near 3.6% of everything screened. No stated cut-off is given here; in the data, active means inhibition above about 50%; inactive means the rest.

COc1ccccc1N1CCN(S(=O)(=O)c2ccc3[nH]c4c(c3c2)CCCC4)CC1	mHTT-CaM PPI inh 50.1
COc1cccc(Oc2coc3cc(OC(=O)C=Cc4ccccc4)ccc3c2=O)c1	mHTT-CaM PPI inh 62
CC(C)COC(=O)Oc1c(Cl)cc2oc(=O)sc2c1[N+](=O)[O-]	mHTT-CaM PPI inh 82.0
Cc1ccc(C2CC(C(F)(F)F)n3nc(C(=O)N4CCN(c5ccccc5)CC4)cc3N2)cc1 (centres undefined)	mHTT-CaM PPI inh 90
CCCN(CCC)C(=O)CSc1nc2n[nH]c(C)c2c(=N)n1-c1ccc(OCC)cc1	none
Fc1cccc(CN2CCc3nc(N4CCN(c5ccccn5)CC4)ncc3C2)c1F	none
COc1ccc(-c2ccc(CCC(=O)O)n2-c2ccc(OC)cc2OC)cc1	none
COc1ccc(OC)c(Nc2nc(-c3c(C)nc4ncccn34)cs2)c1	mHTT-CaM PPI inh 82
COc1cc(OC)c2ccc(=O)oc2c1C(CCN1CCCCC1)c1ccc(N(C)C)cc1 (centres undefined)	none
CCn1c(CC2CCN(C(=O)Cc3c[nH]c4ccccc34)C2)nc2cccnc21 (centres undefined)	none
CCCCC[C@H](C)N1C[C@@H](COCc2ccccc2)Oc2cc(N3CC[C@H](N(C)C)C3)ccc2S1(=O)=O	none
CC(C)(C)C(=O)Nc1cnc(-c2ccc(Cl)cc2)nc1	none
O=S(=O)(Nc1ccc(Nc2ccccc2)cc1)c1ccc(F)cc1	mHTT-CaM PPI inh 69
COc1cccc2cc(-c3nc4ccccc4[nH]3)c(=N)oc12	Pf apPOL inh 74.6
Nc1sc(SCC(=O)NCc2ccc(F)cc2)nc1-c1ccccc1	mHTT-CaM PPI inh 91
CN1CCCc2cc(CCNC(=O)C(=O)NCc3cccs3)ccc21	none
CC(C)Oc1ccc(C(Nc2ccccn2)c2ccc3cccnc3c2O)cc1 (centres undefined)	mHTT-CaM PPI inh 98.0
N#CC1=C(N)N(c2ccc(Cl)cc2)C2=C(C(=O)CCC2)C1c1cc(Br)cs1 (centres undefined)	mHTT-CaM PPI inh 55
FC(F)(F)c1cc(Cl)c(NN=C2CCCc3ccccc32)c(Cl)c1	none (no result: mHTT-CaM PPI inh)
CCc1ccc(OCC(=O)Nc2cc(-c3nc4ncccc4o3)ccc2C)cc1	none
O=C(Nc1ccc(F)cc1)OCCN1CCCC12CCC(c1ccccc1)CC2 (centres undefined)	none
Cc1nn(C(=O)NC2CCCCC2)c(C)c1Cl	none
COc1ccc(-c2[nH]n(-c3nc4ccccc4s3)c(=O)c2C=NCC2CCCO2)cc1 (centres undefined)	none
CC(=O)Nc1cccc(N2CC(C(=O)Nc3nc4ccc(Cl)cc4s3)CC2=O)c1 (centres undefined)	mHTT-CaM PPI inh 53
CC1=NN(c2cccc(C(=O)O)c2)C(=O)/C1=C/c1ccc(-c2cc([N+](=O)[O-])ccc2O)o1	none
CCCn1c(=O)cc(N2CCN(C(=O)CC)CC2)c2cc(C)ccc21	none
Cn1c(=O)c2cn3c4ccccc4nnc3c2n(C)c1=O	none
COc1ccc(S(=O)(=O)N2Cc3ccccc3CC2C(=O)Nc2ccccc2OC)cc1 (centres undefined)	none
O=C(Cc1cccc(F)c1)Nc1nnc(C2CC(=O)N(c3ccccc3)C2)o1 (centres undefined)	none
COc1ccccc1CNS(=O)(=O)c1ccc2[nH]c(=O)sc2c1	none
O=C(Cc1ccccc1)NC(c1ccccc1)c1ccc2cccnc2c1O (centres undefined)	mHTT-CaM PPI inh 100
Cc1ccc(NC2OC(=O)c3ccccc32)cc1Cl (centres undefined)	none
CC(C)n1c(C(O)c2ccc(OCc3ccccc3)cc2)nc2ccccc21 (centres undefined)	mHTT-CaM PPI inh 81
CC(=O)C(C)Sc1cc(C)nc2c(-c3ccccc3)cnn12 (centres undefined)	none
CCOc1ccc(NC(=O)C(=O)NCc2ccc3c(c2)OCO3)cc1	none
OC(CN1CCNCC1)Cn1c2ccccc2c2ccccc21 (centres undefined)	none
CCc1cc(C(=O)COc2ccc(F)cc2)c(O)cc1O	none
O=C(c1cc([N+](=O)[O-])ccc1N1CCCC1)N1CCOCC1	none
COc1ccccc1OCC(=O)Nc1ccc(C(C)=O)cc1	none
Cn1nc(COCc2ccccc2)c2c1CCN(C(=O)Cc1cccc(F)c1)C2	mHTT-CaM PPI inh 56

Source: PubChem (University of Kansas High Throughput Screening Laboratory)
